Measured values reported in PubChem BioAssay AID1159580 (chemical genetic matrix, 2015).
Hit rate of the full screen: of about 5,500 compounds, about 2,000 (36%) were called active. Roughly 18% stayed inconclusive and do not appear here. Cut-off read from the data, not from the text of the source: active = normalized growth mostly below about 0.91 (no sharp cut-off); inconclusive = no clear call, values can overlap the other calls; inactive = mostly above about 0.92. The list shows a part of the results. Where a SMILES comes first, the peptide text is derived from it. [ ]: non-standard residue; d: D form. Orn = NCCC[CH](N)C(=O)O

Experiment: chemical genetic growth profiling, strain panel (AID 1159580);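 note: tested at 20 µM; growth read once vehicle control cultures reached saturation at 30 °C; 1 = growth at the plate median or of vehicle wells; lower values mean less growth of the strain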
Conditions: growth OD

Measured: normalized growth

CC(C)CC1NC(=O)C(CCCN)NC(=O)C(C(C)C)NC(=O)C2CCCN2C(=O)C(Cc2ccccc2)NC(=O)C(CC(C)C)NC(=O)C(CCCN)NC(=O)C(C(C)C)NC(=O)C2CCCN2C(=O)C(Cc2ccccc2)NC1=O (stereo unspecified) (cyclo(FPV[Orn]LFPV[Orn]L); configuration not given here)
inactive: S. cerevisiae deletion strains, locus YKL160W, strain elf1, hits give low values 1.02 | S. cerevisiae deletion strains, locus YKL190W, strain CNB1, hits give low values 1.02 | S. cerevisiae deletion strains, locus YKR026C, strain gcn3, hits give low values 1.04 | S. cerevisiae deletion strains, locus YKR091W, strain srl3, hits give low values 1.02 | S. cerevisiae deletion strains, locus YLL001W, strain dnm1, hits give low values 1.03 | S. cerevisiae deletion strains, locus YLL026W, hits give low values 1.02 | S. cerevisiae deletion strains, locus YLL041C, strain sdh2, hits give low values 1.02 | S. cerevisiae deletion strains, locus YLR027C, strain aat2, hits give low values 1.01 | S. cerevisiae deletion strains, locus YLR058C, strain SHM2, hits give low values 1 | S. cerevisiae deletion strains, locus YLR102C, strain apc9, hits give low values 1.01 | S. cerevisiae deletion strains, locus YLR113W, strain HOG1, hits give low values 0.971 | S. cerevisiae deletion strains, locus YLR221C, strain rsa3, hits give low values 1.04 | S. cerevisiae deletion strains, locus YLR258W, strain gsy2, hits give low values 1.04 | S. cerevisiae deletion strains, locus YLR268W, strain sec22, hits give low values 0.989 | S. cerevisiae deletion strains, locus YLR320W, strain mms22, hits give low values 1.02 | S. cerevisiae deletion strains, locus YLR330W, strain CHS5, hits give low values 1.01 | S. cerevisiae deletion strains, locus YLR342W, strain FKS1 (second series), hits give low values 0.857 | S. cerevisiae deletion strains, locus YLR342W, strain FKS1, hits give low values 1.02 | S. cerevisiae deletion strains, locus YLR357W, strain rsc2, hits give low values 0.968 | S. cerevisiae deletion strains, locus YLR370C, strain arc18, hits give low values 0.927 | S. cerevisiae deletion strains, locus YLR371W, strain rom2, hits give low values 1.01 | S. cerevisiae deletion strains, locus YLR384C, strain iki3, hits give low values 1.03 | S. cerevisiae deletion strains, locus YLR418C, strain cdc73, hits give low values 0.932 | S. cerevisiae deletion strains, locus YML016C, strain PPZ1, hits give low values 1.01 | S. cerevisiae deletion strains, locus YML032C, strain rad52, hits give low values 0.989 | S. cerevisiae deletion strains, locus YML120C, strain ndi1, hits give low values 1.02 | S. cerevisiae deletion strains, locus YML124C, strain tub3, hits give low values 1 | S. cerevisiae deletion strains, locus YMR058W, strain fet3, hits give low values 1.03 | S. cerevisiae deletion strains, locus YMR078C, strain ctf18, hits give low values 1.01 | S. cerevisiae deletion strains, locus YMR125W, strain sto1, hits give low values 0.999 | S. cerevisiae deletion strains, locus YMR129W, hits give low values 1.02 | S. cerevisiae deletion strains, locus YMR205C, strain PFK2, hits give low values 1.02 | S. cerevisiae deletion strains, locus YMR223W, strain ubp8, hits give low values 0.978 | S. cerevisiae deletion strains, locus YMR263W, strain SAP30, hits give low values 1 | S. cerevisiae deletion strains, locus YMR307W, strain GAS1, hits give low values 0.833 | S. cerevisiae deletion strains, locus YNL067W, strain RPL9B, hits give low values 0.994 | S. cerevisiae deletion strains, locus YNL071W, strain lat1, hits give low values 1.03 | S. cerevisiae deletion strains, locus YNL128W, strain TEP1, hits give low values 1.03 | S. cerevisiae deletion strains, locus YNL153C, strain GIM3, hits give low values 1 | S. cerevisiae deletion strains, locus YNL183C, strain NPR1, hits give low values 0.948 | S. cerevisiae deletion strains, locus YNL209W, strain ssb2, hits give low values 1.01 | S. cerevisiae deletion strains, locus YNL233W, strain BNI4, hits give low values 0.982 | S. cerevisiae deletion strains, locus YNL248C, strain rpa49, hits give low values 1.03 | S. cerevisiae deletion strains, locus YNL250W, strain rad50, hits give low values 0.998 | S. cerevisiae deletion strains, locus YNL271C, strain bni1, hits give low values 0.995 | S. cerevisiae deletion strains, locus YNL298W, strain CLA4, hits give low values 0.967 | S. cerevisiae deletion strains, locus YNL307C, strain MCK1, hits give low values 0.991 | S. cerevisiae deletion strains, locus YNL322C, strain KRE1 (second series), hits give low values 1.06 | S. cerevisiae deletion strains, locus YNL322C, strain KRE1, hits give low values 1.01 | S. cerevisiae deletion strains, locus YNR049C, strain mso1, hits give low values 1.04 | S. cerevisiae deletion strains, locus YNR052C, strain pop2, hits give low values 0.984 | S. cerevisiae deletion strains, locus YOL012C, strain htz1 0.807 | S. cerevisiae deletion strains, locus YOL147C, strain pex11, hits give low values 1.01 | S. cerevisiae deletion strains, locus YOR001W, strain rrp6, hits give low values 1 | S. cerevisiae deletion strains, locus YOR061W, strain CKA2, hits give low values 1 | S. cerevisiae deletion strains, locus YOR069W, strain VPS5, hits give low values 1 | S. cerevisiae deletion strains, locus YOR070C, strain gyp1, hits give low values 1.03 | S. cerevisiae deletion strains, locus YOR080W, strain dia2, hits give low values 1.05 | S. cerevisiae deletion strains, locus YOR083W, strain WHI5, hits give low values 1.01 | S. cerevisiae deletion strains, locus YOR106W, strain vam3, hits give low values 1.01 | S. cerevisiae deletion strains, locus YOR136W, strain idh2, hits give low values 1 | S. cerevisiae deletion strains, locus YOR144C, strain elg1, hits give low values 1 | S. cerevisiae deletion strains, locus YOR184W, strain ser1, hits give low values 0.987 | S. cerevisiae deletion strains, locus YOR231W, strain MKK1, hits give low values 0.983 | S. cerevisiae deletion strains, locus YOR265W, strain rbl2, hits give low values 1.03 | S. cerevisiae deletion strains, locus YOR290C, strain snf2, hits give low values 0.973 | S. cerevisiae deletion strains, locus YOR316C, strain cot1, hits give low values 1.01 | S. cerevisiae deletion strains, locus YPL055C, strain LGE1, hits give low values 0.985 | S. cerevisiae deletion strains, locus YPL078C, strain atp4, hits give low values 1.02 | S. cerevisiae deletion strains, locus YPL106C, strain sse1, hits give low values 0.995 | S. cerevisiae deletion strains, locus YPL240C, strain hsp82, hits give low values 1.03 | S. cerevisiae deletion strains, locus YPL241C, strain CIN2, hits give low values 1.01 | S. cerevisiae deletion strains, locus YPL256C, strain CLN2, hits give low values 0.97 | S. cerevisiae deletion strains, locus YPR119W, strain clb2, hits give low values 1 | S. cerevisiae deletion strains, locus YPR141C, strain kar3, hits give low values 0.997 | S. cerevisiae deletion strains, locus YPR163C, strain tif3, hits give low values 0.953 | S. cerevisiae deletion strains, locus YPR167C, strain met16, hits give low values 1.01 | S. cerevisiae deletion strains, strain wtn01, hits give low values 0.988 | S. cerevisiae strains, strain wild type, hits give low values 1.04
active: S. cerevisiae deletion strains, locus YKL009W, strain mrt4, hits give low values 1.4 [resistant] | S. cerevisiae deletion strains, locus YKL068W, hits give low values 1.25 [resistant] | S. cerevisiae deletion strains, locus YKL085W, strain MDH1 (second series), hits give low values 1.11 [resistant] | S. cerevisiae deletion strains, locus YKL085W, strain MDH1, hits give low values 1.11 [resistant] | S. cerevisiae deletion strains, locus YKR001C, strain vps1, hits give low values 0.236 | S. cerevisiae deletion strains, locus YLR039C, strain RIC1, hits give low values 0.328 | S. cerevisiae deletion strains, locus YLR262C, strain YPT6 (second series), hits give low values 0.293 | S. cerevisiae deletion strains, locus YLR262C, strain YPT6, hits give low values 0.285 | S. cerevisiae deletion strains, locus YMR231W, strain pep5, hits give low values 0.324 | S. cerevisiae deletion strains, locus YOL006C, strain TOP1, hits give low values 0.122 | S. cerevisiae deletion strains, locus YOR270C, strain vph1, hits give low values 0.468 | S. cerevisiae deletion strains, locus YPL051W, strain arl3, hits give low values 0.7
